Experimental data taken from PubChem BioAssay.

Experiment: inhibitors of Sendai virus-induced IRF3 signaling, primary screen, TLR/RLR signaling modifier project, cell-based, Sendai virus stimulus, luciferase, 10K MLSCN set (AID 602276);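 further: firefly luciferase from ISG56 promoter only with Renilla not read in this screen; 0% = Sendai virus plus DMSO and 100% = medium plus DMSO without virus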
Settings: HEK293 RL24 IRF3 luciferase reporter, at 10 µM, active compounds read high;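 active means inhibition at or above 50% at 10 µM; inactive means inhibition below 50%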

inhibition, inactive:
O=C(OCC(=O)N1CCCC1)c1ccccc1OCc1ccccc1 -11.3%
Cc1cc(NS(=O)(=O)c2ccc(NC(=O)COc3ccccc3C(C)C)cc2)no1 14.6%
CCN(CC)c1ccc(NC(=O)CN2CCN(CC(=O)Nc3ccccc3F)CC2)cc1 12.9%
COc1cc2[nH]c(=O)c(C(=O)NCCCN3CCCCC3)c(O)c2cc1OC -5.59%
Cn1c(NC(=O)c2ccccc2NC(=O)C(C)(C)C)nc2ccccc21 1.78%
O=c1[nH]c2sc3c(c2c2nncn12)CCCC3 7.28%
Cc1nnc(SCC(=O)NCCN2C(=O)CSC2=O)s1 9.12%
Cc1ccc(-c2nn(C)c(=O)c3ccccc23)cc1S(=O)(=O)NCCN1CCOCC1 -17.1%
COc1cccc(Oc2cn[nH]c2-c2ccc(O)cc2O)c1 -4.4%
COc1ccc(CCNC(=O)CCN2C(=O)C3CC=CCC3C2=O)cc1OC (stereo not drawn) 3.55%
c1ccc(-c2nnc(-c3ccco3)n2-c2ccccc2)cc1 15.2%
CCCCCCC1/C(=N/O)CCC1C(=O)OC (stereo not drawn) 0.917%
CCOc1ccc2[nH]c(=O)c(C(c3nnnn3Cc3ccco3)N3CCC(C)CC3)cc2c1 (stereo not drawn) 13%
CCS(=O)(=O)N1CCC(C(=O)NC2CCCCCCC2)CC1 -13%
Cc1occc1C(=O)Nc1nnc(C2CCCCC2)s1 -0.797%
NC(=O)c1ccccc1NC(=O)CN1CCOCC1 21.2%
CCOC(=O)C(CC)n1nc(C)n2c(cc3sccc32)c1=O (stereo not drawn) 10.8%
Cc1ccc(-c2noc(CCC(=O)N3CCN(c4cccc(C(F)(F)F)c4)CC3)n2)cc1 9.01%
Cc1cc(Br)ccc1NC(=O)CNC(=O)CSc1n[nH]c(N)n1 13.4%
O=C(C1CCCN(S(=O)(=O)c2cnc[nH]2)C1)N1CCN(c2ccc(Cl)cc2)CC1 (stereo not drawn) -6.86%
Cc1ccc(CCSCC(=O)O)cn1 4.3%
CCCc1nnc(NC(=O)CCC(=O)N2CCN(CCOc3ccc(C)cc3)CC2)s1 0.418%
CN1CCC(NC(=O)c2cccs2)CC1 8.43%
